From PubChem BioAssay AID1159580 (chemical genetic matrix, 2015)
The campaign covered roughly 5,500 compounds. About 2,000 (36%) were called active. Roughly 18% stayed inconclusive and do not appear here. Cut-off read from the data, not from the text of the source: active = normalized growth mostly below about 0.91 (no sharp cut-off); inconclusive = no clear call, values can overlap the other calls; inactive = mostly above about 0.92. Some of the results follow.

Test: chemical genetic growth profiling, strain panel (AID 1159580);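 note: tested at 20 µM; growth read once vehicle control cultures reached saturation at 30 °C; 1 = growth at the plate median or of vehicle wells; lower values mean less growth of the strain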
Settings: growth OD

Measured: normalized growth

O=C(CCBr)N1CCN(C(=O)CCBr)CC1
inactive: S. cerevisiae deletion strains, locus YJR066W, strain TOR1, stronger effect = lower value 0.961 | S. cerevisiae deletion strains, locus YKL009W, strain mrt4, stronger effect = lower value 0.993 | S. cerevisiae deletion strains, locus YKL068W, stronger effect = lower value 1 | S. cerevisiae deletion strains, locus YKL085W, strain MDH1 (second series), stronger effect = lower value 1.01 | S. cerevisiae deletion strains, locus YKL085W, strain MDH1, stronger effect = lower value 1.01 | S. cerevisiae deletion strains, locus YKL160W, strain elf1, stronger effect = lower value 1.03 | S. cerevisiae deletion strains, locus YKL190W, strain CNB1, stronger effect = lower value 1 | S. cerevisiae deletion strains, locus YKR001C, strain vps1, stronger effect = lower value 0.997 | S. cerevisiae deletion strains, locus YKR026C, strain gcn3, stronger effect = lower value 1.01 | S. cerevisiae deletion strains, locus YKR091W, strain srl3, stronger effect = lower value 1.01 | S. cerevisiae deletion strains, locus YLL001W, strain dnm1, stronger effect = lower value 1.01 | S. cerevisiae deletion strains, locus YLL026W, stronger effect = lower value 1.01 | S. cerevisiae deletion strains, locus YLL041C, strain sdh2, stronger effect = lower value 1.01 | S. cerevisiae deletion strains, locus YLR027C, strain aat2, stronger effect = lower value 1.02 | S. cerevisiae deletion strains, locus YLR039C, strain RIC1, stronger effect = lower value 1 | S. cerevisiae deletion strains, locus YLR058C, strain SHM2, stronger effect = lower value 1.01 | S. cerevisiae deletion strains, locus YLR102C, strain apc9, stronger effect = lower value 0.991 | S. cerevisiae deletion strains, locus YLR113W, strain HOG1, stronger effect = lower value 0.979 | S. cerevisiae deletion strains, locus YLR221C, strain rsa3, stronger effect = lower value 1.01 | S. cerevisiae deletion strains, locus YLR258W, strain gsy2, stronger effect = lower value 1.02 | S. cerevisiae deletion strains, locus YLR262C, strain YPT6 (second series), stronger effect = lower value 1.03 | S. cerevisiae deletion strains, locus YLR262C, strain YPT6, stronger effect = lower value 1.02 | S. cerevisiae deletion strains, locus YLR268W, strain sec22, stronger effect = lower value 1 | S. cerevisiae deletion strains, locus YLR320W, strain mms22, stronger effect = lower value 1.03 | S. cerevisiae deletion strains, locus YLR330W, strain CHS5, stronger effect = lower value 1.01 | S. cerevisiae deletion strains, locus YLR342W, strain FKS1 (second series), stronger effect = lower value 1 | S. cerevisiae deletion strains, locus YLR342W, strain FKS1, stronger effect = lower value 1.02 | S. cerevisiae deletion strains, locus YLR357W, strain rsc2, stronger effect = lower value 1 | S. cerevisiae deletion strains, locus YLR370C, strain arc18, stronger effect = lower value 1.02 | S. cerevisiae deletion strains, locus YLR371W, strain rom2, stronger effect = lower value 0.991 | S. cerevisiae deletion strains, locus YLR384C, strain iki3, stronger effect = lower value 1.02 | S. cerevisiae deletion strains, locus YLR418C, strain cdc73, stronger effect = lower value 1.01 | S. cerevisiae deletion strains, locus YML016C, strain PPZ1, stronger effect = lower value 1.01 | S. cerevisiae deletion strains, locus YML032C, strain rad52, stronger effect = lower value 1 | S. cerevisiae deletion strains, locus YML120C, strain ndi1, stronger effect = lower value 1.02 | S. cerevisiae deletion strains, locus YML124C, strain tub3, stronger effect = lower value 0.991 | S. cerevisiae deletion strains, locus YMR058W, strain fet3, stronger effect = lower value 1.01 | S. cerevisiae deletion strains, locus YMR078C, strain ctf18, stronger effect = lower value 1.01 | S. cerevisiae deletion strains, locus YMR125W, strain sto1, stronger effect = lower value 1.03 | S. cerevisiae deletion strains, locus YMR129W, stronger effect = lower value 1.02 | S. cerevisiae deletion strains, locus YMR205C, strain PFK2, stronger effect = lower value 1.03 | S. cerevisiae deletion strains, locus YMR223W, strain ubp8, stronger effect = lower value 0.999 | S. cerevisiae deletion strains, locus YMR231W, strain pep5, stronger effect = lower value 1.03 | S. cerevisiae deletion strains, locus YMR307W, strain GAS1, stronger effect = lower value 0.993 | S. cerevisiae deletion strains, locus YNL067W, strain RPL9B, stronger effect = lower value 1.01 | S. cerevisiae deletion strains, locus YNL071W, strain lat1, stronger effect = lower value 1.02 | S. cerevisiae deletion strains, locus YNL128W, strain TEP1, stronger effect = lower value 1.01 | S. cerevisiae deletion strains, locus YNL153C, strain GIM3, stronger effect = lower value 1.02 | S. cerevisiae deletion strains, locus YNL183C, strain NPR1, stronger effect = lower value 0.936 | S. cerevisiae deletion strains, locus YNL209W, strain ssb2, stronger effect = lower value 1.02 | S. cerevisiae deletion strains, locus YNL233W, strain BNI4, stronger effect = lower value 1 | S. cerevisiae deletion strains, locus YNL248C, strain rpa49, stronger effect = lower value 1.01 | S. cerevisiae deletion strains, locus YNL250W, strain rad50, stronger effect = lower value 1.01 | S. cerevisiae deletion strains, locus YNL271C, strain bni1, stronger effect = lower value 0.999 | S. cerevisiae deletion strains, locus YNL298W, strain CLA4, stronger effect = lower value 1.01 | S. cerevisiae deletion strains, locus YNL307C, strain MCK1, stronger effect = lower value 0.997 | S. cerevisiae deletion strains, locus YNL322C, strain KRE1 (second series), stronger effect = lower value 1.01 | S. cerevisiae deletion strains, locus YNL322C, strain KRE1, stronger effect = lower value 1.01 | S. cerevisiae deletion strains, locus YNR049C, strain mso1, stronger effect = lower value 1.01 | S. cerevisiae deletion strains, locus YNR052C, strain pop2, stronger effect = lower value 1 | S. cerevisiae deletion strains, locus YOL006C, strain TOP1, stronger effect = lower value 1.02 | S. cerevisiae deletion strains, locus YOL012C, strain htz1 0.666 | S. cerevisiae deletion strains, locus YOL147C, strain pex11, stronger effect = lower value 0.998 | S. cerevisiae deletion strains, locus YOR001W, strain rrp6, stronger effect = lower value 1.01 | S. cerevisiae deletion strains, locus YOR061W, strain CKA2, stronger effect = lower value 1.01 | S. cerevisiae deletion strains, locus YOR069W, strain VPS5, stronger effect = lower value 1.01 | S. cerevisiae deletion strains, locus YOR070C, strain gyp1, stronger effect = lower value 1.02 | S. cerevisiae deletion strains, locus YOR080W, strain dia2, stronger effect = lower value 1.02 | S. cerevisiae deletion strains, locus YOR083W, strain WHI5, stronger effect = lower value 1.02 | S. cerevisiae deletion strains, locus YOR106W, strain vam3, stronger effect = lower value 1.02 | S. cerevisiae deletion strains, locus YOR136W, strain idh2, stronger effect = lower value 0.998 | S. cerevisiae deletion strains, locus YOR144C, strain elg1, stronger effect = lower value 0.993 | S. cerevisiae deletion strains, locus YOR184W, strain ser1, stronger effect = lower value 0.998 | S. cerevisiae deletion strains, locus YOR231W, strain MKK1, stronger effect = lower value 0.985 | S. cerevisiae deletion strains, locus YOR265W, strain rbl2, stronger effect = lower value 1.01 | S. cerevisiae deletion strains, locus YOR270C, strain vph1, stronger effect = lower value 1.08 | S. cerevisiae deletion strains, locus YOR290C, strain snf2, stronger effect = lower value 1 | S. cerevisiae deletion strains, locus YOR316C, strain cot1, stronger effect = lower value 0.999 | S. cerevisiae deletion strains, locus YPL051W, strain arl3, stronger effect = lower value 1.02 | S. cerevisiae deletion strains, locus YPL078C, strain atp4, stronger effect = lower value 1.01 | S. cerevisiae deletion strains, locus YPL106C, strain sse1, stronger effect = lower value 1.03 | S. cerevisiae deletion strains, locus YPL240C, strain hsp82, stronger effect = lower value 1.02 | S. cerevisiae deletion strains, locus YPL241C, strain CIN2, stronger effect = lower value 1.01 | S. cerevisiae deletion strains, locus YPL256C, strain CLN2, stronger effect = lower value 0.996 | S. cerevisiae deletion strains, locus YPR119W, strain clb2, stronger effect = lower value 0.994 | S. cerevisiae deletion strains, locus YPR141C, strain kar3, stronger effect = lower value 0.992 | S. cerevisiae deletion strains, locus YPR163C, strain tif3, stronger effect = lower value 0.994 | S. cerevisiae deletion strains, locus YPR167C, strain met16, stronger effect = lower value 1.01 | S. cerevisiae deletion strains, strain wtn01, stronger effect = lower value 0.989 | S. cerevisiae strains, strain wild type, stronger effect = lower value 1.01
